Measurements from PubChem BioAssay AID1159580 (chemical genetic matrix, 2015).
Screen size: about 5,500 compounds; about 2,000 (36%) were called active. Not shown: some 18% with an inconclusive outcome. Rule as the data show it: active = normalized growth mostly below about 0.91 (no sharp cut-off); inconclusive = no clear call, values can overlap the other calls; inactive = mostly above about 0.92. The list shows a part of the results.

Experiment: chemical genetic growth profiling, strain panel (AID 1159580);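 also: tested at 20 µM; growth read once vehicle control cultures reached saturation at 30 °C; 1 = growth at the plate median or of vehicle wells; lower values mean less growth of the strain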
Settings: growth OD

Measured: normalized growth

Cc1c(Cl)cccc1SCC(=O)O
inactive: S. cerevisiae deletion strains, locus YAL013W, strain DEP1, active compounds read low 0.944 | S. cerevisiae deletion strains, locus YBR229C, strain ROT2, active compounds read low 0.958 | S. cerevisiae deletion strains, locus YCL061C, strain MRC1, active compounds read low 0.989 | S. cerevisiae deletion strains, locus YDL101C, strain DUN1, active compounds read low 0.973 | S. cerevisiae deletion strains, locus YDL134C, strain PPH21, active compounds read low 1.01 | S. cerevisiae deletion strains, locus YDR150W, strain NUM1, active compounds read low 0.926 | S. cerevisiae deletion strains, locus YEL061C, strain CIN8, active compounds read low 0.977 | S. cerevisiae deletion strains, locus YGR078C, strain PAC10, active compounds read low 0.964 | S. cerevisiae deletion strains, locus YHR030C, strain SLT2, active compounds read low 1.06 | S. cerevisiae deletion strains, locus YHR087W, strain rtc3, active compounds read low 0.984 | S. cerevisiae deletion strains, locus YJR043C, strain POL32, active compounds read low 0.973 | S. cerevisiae deletion strains, locus YJR075W, strain HOC1, active compounds read low 0.937 | S. cerevisiae deletion strains, locus YKL190W, strain CNB1, active compounds read low 1.01 | S. cerevisiae deletion strains, locus YLR039C, strain RIC1, active compounds read low 1 | S. cerevisiae deletion strains, locus YLR058C, strain SHM2 (second series), active compounds read low 0.967 | S. cerevisiae deletion strains, locus YLR085C, strain ARP6, active compounds read low 1.03 | S. cerevisiae deletion strains, locus YLR262C, strain YPT6, active compounds read low 0.995 | S. cerevisiae deletion strains, locus YML094W, strain GIM5, active compounds read low 0.997 | S. cerevisiae deletion strains, locus YMR263W, strain SAP30, active compounds read low 0.941 | S. cerevisiae deletion strains, locus YNL153C, strain GIM3, active compounds read low 0.942 | S. cerevisiae deletion strains, locus YNL298W, strain CLA4 (second series), active compounds read low 1.02 | S. cerevisiae deletion strains, locus YNL322C, strain KRE1, active compounds read low 0.944 | S. cerevisiae deletion strains, locus YNR030W, strain Alg12, active compounds read low 1 | S. cerevisiae deletion strains, locus YPL055C, strain LGE1, active compounds read low 0.837 | S. cerevisiae deletion strains, locus YPL241C, strain CIN2, active compounds read low 1 | S. cerevisiae deletion strains, locus YPR135W, strain CTF4, active compounds read low 1.06 | S. cerevisiae strains, strain wild type, active compounds read low 1.01
active: S. cerevisiae deletion strains, locus YMR219W, strain ESC1, active compounds read low 0.945
